# Measured values from PubChem BioAssay (EPA / NIEHS).
# Several values for one entry are separate records, joined by “and”; a condition that tells them apart may be missing. Identical values can stand only once. Inconclusive results are not listed. A structure can be active in one record and inactive in another. Activity calls are given as the source filed them. How the source made its calls, unless noted: active means hit-call score of the fitted dose curve at least 0.9, where 1 is the maximum; inconclusive means response in the unintended direction; inactive means score below 0.9.
# Experiments:
# [1] = molecular target: X-box-binding protein 1 (Homo sapiens) (UniProt P17861); test: ATG_Xbp1_CIS: Attagene CIS-FACTORIAL HepG2 Assay for human X-box Binding Protein 1 (XBP1) (AID 2282972; active means hit-call score of the fitted dose curve at least 0.9, where 1 is the maximum; inactive means score below 0.9); details: HepG2 XBP1 cis-element reporter, Attagene multiplex; actives raise or lower the signal
# Method in brief: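 HepG2 cells transiently transfected with cis-regulated multiple reporter transcription units; endogenous transcription factor activity measured 24 hours after chemical dosing. Reporter mRNA quantified by RT-PCR, 6-FAM primer extension, HpaI digestion and capillary electrophoresis; bidirectional fitting versus DMSO.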
# [2] = ATG_M_19_TRANS: Attagene TRANS-FACTORIAL HepG2 Assay for M19 Transcription Factor (Internal Marker) (AID 2282974); details: HepG2 Attagene TRANS-FACTORIAL M19 internal marker reporter
# Method in brief: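 Measured here: internal-marker reporter transcript from HepG2 cells transfected with MRTUs, harvested at 24 h. cDNA PCR products were 6-FAM labelled by primer extension, cut with HpaI for 2 h at 37 C, and resolved by CE.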
# [3] = molecular target: Estrogen-related receptor gamma (Homo sapiens) (UniProt P62508); test: ATG_ERRg_TRANS: Attagene TRANS-FACTORIAL HepG2 Assay for human Estrogen-Related Receptor gamma (ERRg) (AID 2282977); details: HepG2 Attagene TRANS reporter, ERRg transactivation;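 further: hits increase reporter signal over DMSO so potencies reflect activators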
# Method in brief: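 Transient HepG2 transfectants, 24 h compound exposure, GAL4-UAS reporter mRNA by RT-PCR/6-FAM labelling/capillary electrophoresis; positive direction vs DMSO.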
# [4] = molecular target: Glucocorticoid receptor (Homo sapiens) (UniProt P04150); test: ATG_GR_TRANS: Attagene TRANS-FACTORIAL HepG2 Assay for human Glucocorticoid Receptor (GR) (AID 2282978); details: HepG2 Attagene TRANS GR reporter, mRNA transcription;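 further: activators score as hits since higher reporter transcript over DMSO is fitted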
# Method in brief: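 Measurement of GAL4-UAS-driven reporter mRNA in human HepG2 liver cells 24 h post-dosing, using RT-PCR with fluorescent labelling and capillary electrophoresis; the transfected constructs report exogenous NR-GAL4 chimera activity, fitted upward against DMSO.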
# [5] = molecular target: Bile acid receptor (Homo sapiens) (UniProt Q96RI1); test: ATG_FXR_TRANS: Attagene TRANS-FACTORIAL HepG2 Assay for Farnesoid X Receptor (FXR) (AID 2282979); details: HepG2 Attagene TRANS FXR-GAL4 reporter transcription;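 further: hits raise reporter mRNA above DMSO so AC50 marks FXR activation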
# Method in brief: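 HepG2 cells were transiently transfected with GAL4-UAS reporters driven by chimeric NR-Gal4 proteins and dosed for 24 h. Reporter mRNA was quantified by RT-PCR, fluorescent labelling, HpaI digestion and capillary electrophoresis, with gain of signal scored versus DMSO.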
# [6] = ATG_VDRE_CIS: Attagene CIS-FACTORIAL HepG2 Assay for human Vitamin D Receptor Element (VDRE) (AID 2282968; active means hit-call score of the fitted dose curve at least 0.9, where 1 is the maximum; inactive means score below 0.9); details: HepG2 VDRE cis-reporter transcription, actives raise or lower the signal
# Method in brief: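 In transiently transfected HepG2 liver cells, gain or loss of reporter mRNA after 24 h exposure is scored relative to DMSO, using fluorescence detection by capillary electrophoresis of RT-PCR products.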
# [7] = ATG_GAL4_TRANS: Attagene TRANS-FACTORIAL HepG2 Assay for GAL4 (Internal Marker) (AID 2282976); details: HepG2 Attagene TRANS GAL4 internal marker reporter
# Method in brief: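 Background-control readout: GAL4-UAS reporter transcript in transiently transfected HepG2 cells after 24 h compound exposure. Measured by RT-PCR, 6-FAM primer extension, HpaI digest and capillary electrophoresis; gain-of-signal fit versus DMSO.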
# [8] = molecular target: Estrogen receptor (Homo sapiens) (UniProt P03372); test: ATG_ERa_TRANS: Attagene TRANS-FACTORIAL HepG2 Assay for human Estrogen Receptor alpha (ERa) (AID 2282970); details: HepG2 Attagene TRANS ERa GAL4 reporter, mRNA
# Method in brief: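 HepG2 cells transiently transfected with multiplexed GAL4-UAS reporter units read out chimeric NR-Gal4 activity. After 24 h compound exposure, reporter mRNA was quantified by RT-PCR, 6-FAM labeling, HpaI digestion and capillary electrophoresis, relative to DMSO.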
# [9] = molecular target: Steroid hormone receptor ERR1 (Homo sapiens) (UniProt P11474); test: ATG_ERRa_TRANS: Attagene TRANS-FACTORIAL HepG2 Assay for human Estrogen-Related Receptor alpha (ERRa) (AID 2282971); details: HepG2 Attagene TRANS reporter, ERRa transactivation
# Method in brief: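 HepG2 cells transiently transfected with GAL4-UAS reporter units and chimeric NR-Gal4 constructs; after 24 hour compound incubation, reporter mRNA quantified by RT-PCR, fluorescent labelling and capillary electrophoresis, gain of signal versus DMSO.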
# [10] = molecular target: Nuclear receptor subfamily 1 group I member 3 (Homo sapiens) (UniProt Q14994); test: ATG_CAR_TRANS: Attagene TRANS-FACTORIAL HepG2 Assay for human Constitutive Androstane Receptor (CAR) (AID 2282969); details: HepG2 Attagene TRANS-FACTORIAL CAR reporter;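 further: activators raise reporter mRNA above DMSO so AC50 marks induction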
# Method in brief: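 Readout is reporter mRNA induction, quantified by fluorescent primer extension and capillary electrophoresis after RT-PCR. Cells were HepG2 transiently carrying chimeric NR-Gal4 constructs with GAL4-UAS reporters, treated for 24 h; activity scored upward from DMSO.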
# Sequence of Nuclear receptor subfamily 1 group I member 3 (Homo sapiens) (Q14994 whole entry, looked up, the tested form may be a part): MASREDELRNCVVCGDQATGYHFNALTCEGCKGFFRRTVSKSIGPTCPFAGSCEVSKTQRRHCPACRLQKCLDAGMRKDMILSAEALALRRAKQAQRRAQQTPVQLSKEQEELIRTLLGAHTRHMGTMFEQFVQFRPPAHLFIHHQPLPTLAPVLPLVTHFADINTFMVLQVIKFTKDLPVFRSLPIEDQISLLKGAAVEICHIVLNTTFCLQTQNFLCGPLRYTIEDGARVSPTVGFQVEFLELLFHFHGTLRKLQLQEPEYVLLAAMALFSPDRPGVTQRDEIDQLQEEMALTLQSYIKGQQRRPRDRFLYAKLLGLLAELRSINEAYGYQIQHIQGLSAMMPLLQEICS
# Sequence of Glucocorticoid receptor (Homo sapiens) (P04150 whole entry, looked up, the tested form may be a part): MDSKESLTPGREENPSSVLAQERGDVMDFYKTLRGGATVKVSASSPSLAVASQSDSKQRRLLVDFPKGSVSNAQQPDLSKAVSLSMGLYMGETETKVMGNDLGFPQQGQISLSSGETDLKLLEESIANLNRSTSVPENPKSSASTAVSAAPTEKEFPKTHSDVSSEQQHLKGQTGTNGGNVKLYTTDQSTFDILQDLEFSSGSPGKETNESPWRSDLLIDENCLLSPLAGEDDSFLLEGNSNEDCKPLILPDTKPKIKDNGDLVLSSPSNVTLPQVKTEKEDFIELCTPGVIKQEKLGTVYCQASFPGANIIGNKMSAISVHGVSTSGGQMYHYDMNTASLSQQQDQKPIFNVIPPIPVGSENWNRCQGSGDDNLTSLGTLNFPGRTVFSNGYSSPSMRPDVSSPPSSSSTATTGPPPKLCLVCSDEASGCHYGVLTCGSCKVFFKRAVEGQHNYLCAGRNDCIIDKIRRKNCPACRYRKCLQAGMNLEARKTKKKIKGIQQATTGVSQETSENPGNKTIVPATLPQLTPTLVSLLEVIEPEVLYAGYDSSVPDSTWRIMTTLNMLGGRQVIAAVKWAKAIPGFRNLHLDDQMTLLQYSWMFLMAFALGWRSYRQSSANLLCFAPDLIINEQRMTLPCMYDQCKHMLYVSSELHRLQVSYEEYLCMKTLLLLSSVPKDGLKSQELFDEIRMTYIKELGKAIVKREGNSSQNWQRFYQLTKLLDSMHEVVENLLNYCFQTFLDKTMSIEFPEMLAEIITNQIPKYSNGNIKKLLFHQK
# Sequence of Bile acid receptor (Homo sapiens) (Q96RI1 whole entry, looked up, the tested form may be a part): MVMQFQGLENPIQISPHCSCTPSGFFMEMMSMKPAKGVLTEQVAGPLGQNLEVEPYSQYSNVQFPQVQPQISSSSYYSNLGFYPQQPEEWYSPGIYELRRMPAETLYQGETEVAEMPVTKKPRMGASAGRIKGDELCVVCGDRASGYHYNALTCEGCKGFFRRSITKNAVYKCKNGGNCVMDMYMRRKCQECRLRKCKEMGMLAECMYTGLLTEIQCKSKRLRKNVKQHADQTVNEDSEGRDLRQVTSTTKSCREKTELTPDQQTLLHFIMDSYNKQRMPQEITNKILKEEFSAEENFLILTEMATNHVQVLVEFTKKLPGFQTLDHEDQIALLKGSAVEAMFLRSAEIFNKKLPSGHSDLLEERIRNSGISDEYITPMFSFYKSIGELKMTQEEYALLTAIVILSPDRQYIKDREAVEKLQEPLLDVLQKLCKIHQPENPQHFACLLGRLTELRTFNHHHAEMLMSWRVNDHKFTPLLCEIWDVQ
# Sequence of X-box-binding protein 1 (Homo sapiens) (P17861 whole entry, looked up): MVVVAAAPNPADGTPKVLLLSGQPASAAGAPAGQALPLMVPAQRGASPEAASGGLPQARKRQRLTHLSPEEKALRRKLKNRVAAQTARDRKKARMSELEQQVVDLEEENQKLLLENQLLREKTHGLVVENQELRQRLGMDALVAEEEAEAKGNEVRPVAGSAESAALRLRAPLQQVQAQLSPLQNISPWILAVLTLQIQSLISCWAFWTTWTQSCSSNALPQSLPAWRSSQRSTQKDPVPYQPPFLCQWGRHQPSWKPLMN
# Sequence of Steroid hormone receptor ERR1 (Homo sapiens) (P11474 whole entry, looked up, the tested form may be a part): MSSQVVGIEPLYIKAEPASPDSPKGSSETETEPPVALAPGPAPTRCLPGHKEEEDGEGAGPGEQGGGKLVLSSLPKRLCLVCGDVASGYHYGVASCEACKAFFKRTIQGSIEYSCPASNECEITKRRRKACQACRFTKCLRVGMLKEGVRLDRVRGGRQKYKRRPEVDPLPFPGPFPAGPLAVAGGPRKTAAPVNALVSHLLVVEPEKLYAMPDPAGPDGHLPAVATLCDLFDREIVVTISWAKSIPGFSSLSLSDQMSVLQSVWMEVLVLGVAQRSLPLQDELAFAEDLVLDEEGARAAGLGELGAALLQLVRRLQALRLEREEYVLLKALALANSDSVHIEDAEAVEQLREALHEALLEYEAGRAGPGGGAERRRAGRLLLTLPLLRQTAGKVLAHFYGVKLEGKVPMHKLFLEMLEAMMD
# Sequence of Estrogen-related receptor gamma (Homo sapiens) (P62508 whole entry, looked up, the tested form may be a part): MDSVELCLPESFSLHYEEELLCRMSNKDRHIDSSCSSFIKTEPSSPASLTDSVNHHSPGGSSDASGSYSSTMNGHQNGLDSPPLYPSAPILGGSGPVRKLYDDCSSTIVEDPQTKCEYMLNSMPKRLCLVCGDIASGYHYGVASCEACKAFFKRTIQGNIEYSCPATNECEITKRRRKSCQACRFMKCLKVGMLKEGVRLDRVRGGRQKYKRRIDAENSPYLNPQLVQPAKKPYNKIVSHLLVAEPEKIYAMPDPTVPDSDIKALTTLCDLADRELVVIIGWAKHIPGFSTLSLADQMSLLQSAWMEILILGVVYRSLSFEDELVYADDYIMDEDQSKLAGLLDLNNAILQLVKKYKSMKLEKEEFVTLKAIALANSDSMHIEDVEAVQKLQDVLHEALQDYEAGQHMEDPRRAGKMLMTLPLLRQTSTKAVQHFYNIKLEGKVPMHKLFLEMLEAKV
# Sequence of Estrogen receptor (Homo sapiens) (P03372 whole entry, looked up, the tested form may be a part): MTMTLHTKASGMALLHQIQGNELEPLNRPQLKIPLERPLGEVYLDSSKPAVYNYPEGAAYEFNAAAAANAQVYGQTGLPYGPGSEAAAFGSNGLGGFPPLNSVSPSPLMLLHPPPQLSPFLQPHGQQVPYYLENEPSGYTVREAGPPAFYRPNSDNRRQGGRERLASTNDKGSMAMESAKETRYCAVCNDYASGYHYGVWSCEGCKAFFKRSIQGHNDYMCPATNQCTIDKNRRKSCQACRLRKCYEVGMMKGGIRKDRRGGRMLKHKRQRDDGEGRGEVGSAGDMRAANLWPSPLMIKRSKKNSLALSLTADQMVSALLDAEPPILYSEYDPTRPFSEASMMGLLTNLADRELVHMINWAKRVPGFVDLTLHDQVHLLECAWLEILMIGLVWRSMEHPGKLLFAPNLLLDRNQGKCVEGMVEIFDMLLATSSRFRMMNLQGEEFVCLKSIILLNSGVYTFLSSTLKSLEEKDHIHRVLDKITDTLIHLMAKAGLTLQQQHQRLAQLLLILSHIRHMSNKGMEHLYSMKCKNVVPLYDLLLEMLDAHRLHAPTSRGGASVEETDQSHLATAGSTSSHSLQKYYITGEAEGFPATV
structure (smiles),measurement,setting,value
OCC(CO)(CBr)CBr,outcome,[1],inactive
same,outcome,[2],inactive
same,outcome,[3],inactive
same,outcome,[4],inactive
same,outcome,[5],inactive
CC(C)c1c(C(=O)Nc2ccccc2)c(-c2ccccc2)c(-c2ccc(F)cc2)n1CC[C@@H](O)C[C@@H](O)CC(=O)O,AC50,[6],14.2 µM (active) and 7.84 µM (active)
same,outcome,[1],inactive
same,outcome,[2],inactive
same,outcome,[7],inactive
same,outcome,[4],inactive
CC(O)COc1ccccc1 (stereo unspecified),outcome,[6],inactive
same,outcome,[1],inactive
same,outcome,[2],inactive
same,outcome,[4],inactive
same,outcome,[5],inactive
CCCCCCCCCCCC(=O)O,AC50,[1],87 µM (active)
same,outcome,[1],inactive
same,outcome,[2],inactive
same,outcome,[7],inactive
CC(=O)Nc1ccc(O)cc1,outcome,[1],inactive
CC1=NN(c2ccccc2)C(=O)C1,outcome,[1],inactive
same,outcome,[2],inactive
same,outcome,[4],inactive
CCCCCCCCCCCC,outcome,[1],inactive
same,outcome,[2],inactive
same,outcome,[7],inactive
same,outcome,[4],inactive
CN(C)CCOC(c1ccccc1)c1ccccc1,outcome,[8],inactive
same,outcome,[1],inactive
same,outcome,[4],inactive
O=C1NS(=O)(=O)c2ccccc21,outcome,[1],inactive
same,outcome,[2],inactive
same,outcome,[7],inactive
OCCN1CN(CCO)CN(CCO)C1,outcome,[6],inactive
same,AC50,[1],164 µM (active)
same,outcome,[2],inactive
same,outcome,[7],inactive
same,outcome,[4],inactive
O=C(NO)c1ccccc1,outcome,[6],inactive
same,outcome,[9],inactive
same,outcome,[1],inactive
same,outcome,[2],inactive
same,outcome,[7],inactive
same,outcome,[3],inactive
same,outcome,[4],inactive
same,outcome,[5],inactive
NS(=O)(=O)O,outcome,[6],inactive
same,outcome,[1],inactive
same,outcome,[2],inactive
same,outcome,[7],inactive
same,outcome,[4],inactive
CC=O,outcome,[6],inactive
same,outcome,[1],inactive
same,outcome,[2],inactive
same,outcome,[7],inactive
same,outcome,[4],inactive
O=C(c1ccccc1)c1ccccc1,outcome,[6],inactive
same,outcome,[1],inactive
same,outcome,[2],inactive
same,outcome,[7],inactive
same,outcome,[4],inactive
same,outcome,[5],inactive
O=S(=O)(O)c1ccccc1,outcome,[6],inactive
same,outcome,[1],inactive
same,outcome,[7],inactive
same,outcome,[3],inactive
same,outcome,[4],inactive
CN(C)c1ccc(C(=C2C=CC(=[N+](C)C)C=C2)c2ccccc2)cc1,AC50,[6],1.82 µM (active) and 1.3 µM (active)
same,AC50,[1],1.94 µM (active)
same,outcome,[1],inactive
same,outcome,[7],inactive
same,outcome,[3],inactive
same,outcome,[4],inactive
same,outcome,[5],inactive
CCCCC(CC)C(=O)O (stereo unspecified),outcome,[1],inactive
same,outcome,[2],inactive
same,outcome,[7],inactive
CCCCCCCCCCCCCC[n+]1ccccc1,outcome,[6],inactive
same,outcome,[9],inactive
same,outcome,[1],inactive
same,outcome,[2],inactive
same,AC50,[3],189 µM (active)
same,outcome,[4],inactive
same,outcome,[5],inactive
CNNCc1ccc(C(=O)NC(C)C)cc1,outcome,[6],inactive
same,outcome,[1],inactive
same,outcome,[2],inactive
same,outcome,[4],inactive
CN(Cc1cnc2nc(N)nc(N)c2n1)c1ccc(C(=O)N[C@@H](CCC(=O)O)C(=O)O)cc1,outcome,[8],inactive
same,outcome,[1],inactive
same,outcome,[2],inactive
same,outcome,[7],inactive
same,outcome,[5],inactive
O=C1OC(=O)C(F)(F)C1(F)F,outcome,[6],inactive
same,outcome,[9],inactive
same,outcome,[1],inactive
same,outcome,[2],inactive
same,outcome,[7],inactive
same,outcome,[4],inactive
CCO[Si](C)(C)OCC,outcome,[6],inactive
same,outcome,[1],inactive
same,outcome,[2],inactive
same,outcome,[7],inactive
same,outcome,[3],inactive
same,outcome,[4],inactive
Cc1[nH]nc2c1N=C(c1ccccc1Cl)c1cc([N+](=O)[O-])ccc1N2,outcome,[6],inactive
same,outcome,[1],inactive
same,outcome,[2],inactive
same,outcome,[4],inactive
same,outcome,[5],inactive
NNC(=O)CCCCC(=O)NN,outcome,[6],inactive
same,outcome,[9],inactive
same,outcome,[1],inactive
same,outcome,[2],inactive
same,outcome,[7],inactive
same,outcome,[5],inactive
CS(=O)(=O)c1ccc([C@@H](CC2CCCC2)C(=O)Nc2cnccn2)cc1Cl,AC50,[1],70.7 µM (active)
same,outcome,[3],inactive
same,outcome,[4],inactive
Cc1ccccc1C(OCCN(C)C)c1ccccc1 (stereo unspecified),outcome,[10],inactive
same,outcome,[8],inactive
same,outcome,[9],inactive
same,AC50,[1],124 µM (active)
same,outcome,[1],inactive
same,outcome,[7],inactive
same,outcome,[5],inactive
Cn1sccc1=O,outcome,[6],inactive
same,outcome,[9],inactive
same,AC50,[1],160 µM (active)
same,outcome,[2],inactive
same,outcome,[4],inactive
CCCCC=O,outcome,[6],inactive
same,outcome,[1],inactive
same,outcome,[7],inactive
same,outcome,[4],inactive
same,outcome,[5],inactive
NCCN,outcome,[8],inactive
same,outcome,[1],inactive
same,outcome,[2],inactive
same,outcome,[7],inactive
c1ccc2c(c1)CCC2,outcome,[6],inactive
same,outcome,[1],inactive
same,outcome,[2],inactive
same,outcome,[7],inactive
same,outcome,[4],inactive
same,outcome,[5],inactive
Cc1ccc(S(=O)(=O)O)cc1,outcome,[6],inactive
same,outcome,[1],inactive
same,outcome,[7],inactive
Cc1cc(C(C)(C)C)c(O)c(C(C)(C)C)c1,outcome,[10],inactive
same,AC50,[1],33.4 µM (active) and 89.6 µM (active)
same,outcome,[2],inactive
same,AC50,[4],100 µM (active)
same,outcome,[5],inactive
CCC1CO1 (stereo unspecified),outcome,[6],inactive
same,outcome,[1],inactive
same,outcome,[7],inactive
same,outcome,[4],inactive
same,outcome,[5],inactive
CCCCCCCCCCCCCCC,outcome,[6],inactive
same,outcome,[1],inactive
same,outcome,[2],inactive
same,outcome,[7],inactive
same,outcome,[4],inactive
CCCC=O,outcome,[6],inactive
same,outcome,[9],inactive
same,outcome,[1],inactive
same,outcome,[2],inactive
same,outcome,[7],inactive
same,outcome,[3],inactive
same,outcome,[4],inactive
